Source: PubChem BioAssay (NCATS)
Several values for one entry are separate records, joined by “and”; a condition that tells them apart may be missing. Equal entries are not always repeated. Records with an inconclusive call do not appear. Activity calls are given as the source filed them. Unless noted, the call rests on the fitted dose curve.

Legend:
[1] = qHTS assay for small molecule agonists of retinoid X receptor alpha signaling (AID 588544); settings: HEK293T RXRa-UAS-bla, beta-lactamase reporter, 18 h; 530 nm emission;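 on activation: 0% = DMSO basal wells and 100% = reference agonist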
[2] = molecular target: Retinoic acid receptor RXR-alpha (Homo sapiens) (UniProt P19793); test: as above; settings: HEK293T RXRa-UAS-bla, beta-lactamase reporter, 18 h; series mostly up to 76.7 µM
[3] = molecular target: Thyroid hormone receptor beta (Homo sapiens) (UniProt P10828); test: qHTS assay for small molecule agonists of thyroid hormone receptor beta signaling (AID 588545); settings: TR-UAS-bla GripTite HEK 293, beta-lactamase ratio, agonist mode, 18 h, percent of T3 response, DMSO as zero; series mostly up to 76.7 µM;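 further: 0% = DMSO only and 100% = 10 nM T3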
Procedure, shortened: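 Efficacy and EC50 values derive from Hill fits of qHTS titration data, normalized to 10 nM T3 and DMSO-only wells. HEK 293 reporter cells were stimulated for 18 hrs at 37 C, with beta-lactamase activity measured by CCF4 fluorescence.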

[4] = qHTS assay for small molecule antagonists of retinoid X receptor alpha signaling (AID 588546; active means well fitted inhibition curve with a large enough effect in the signal ratio, with a control signal flat, not every such curve was filed as active; the % refers to the signal ratio;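 further: cells stimulated with 9-cis-retinoic acid as agonist; on the % scale 0 is the no-effect control and ±100 the full control effect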); settings: HEK293T RXRa-UAS-bla, beta-lactamase ratio, antagonist mode; measured here: W530 green channel, cytotoxicity proxy
Procedure, shortened: (§1)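 Beta-lactamase reporter inhibition, read as CCF4 fluorescence ratio (ex 405, em 460/530 nm) after 2 h at RT. HEK293T UAS-bla cells, 2500/well, were stimulated with 9-cis-RA at 500 or 100 nM final alongside test compound for 18 h at 37 C.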

[5] = molecular target: Retinoic acid receptor RXR-alpha (Homo sapiens) (UniProt P19793); test: as above; settings: HEK293T RXRa-UAS-bla, beta-lactamase ratio, antagonist mode
Procedure, shortened: as §1

[6] = molecular target: Thyroid hormone receptor beta (Homo sapiens) (UniProt P10828); test: qHTS assay for small molecule antagonists of thyroid hormone receptor beta signaling (AID 588547; active means well fitted inhibition curve with a large enough effect in the signal ratio, with a control signal flat, not every such curve was filed as active; the % refers to the signal ratio;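 further: cells stimulated with 0.4 nM T3 agonist during compound exposure; on the % scale 0 is the no-effect control and ±100 the full control effect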); settings: TR-UAS-bla HEK293, beta-lactamase ratio, antagonist mode, 18 h
Procedure, shortened: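 TR-UAS-bla GripTite HEK293 cells in 2% charcoal/dextran FBS medium were preincubated 4 h at 37 C, given compound (0.59 nM to 92 uM) plus 0.4 nM T3 (final) for 18 h, then CCF4 for 2 h at RT; Hill fit gave IC50.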

[7] = molecular target: Voltage-gated inwardly rectifying potassium channel KCNH2 (Homo sapiens) (UniProt Q12809); test: qHTS Assay for Small Molecule Inhibitors of the Human hERG Channel Activity (AID 588834; active means well fitted inhibition curve with a large enough effect;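 further: top concentration of the series differs between compounds; on the % scale 0 is the no-effect control and ±100 the full control effect; lower thallium flux fluorescence means stronger hERG block; nearly all actives have a fitted effect of over 50% in size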); settings: U2OS BacMam hERG, FluxOR thallium flux fluorescence; series mostly up to 92.2 µM
Procedure, shortened: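 hERG-BacMam U2OS, 2000 cells/well; 0.7X FluxOR loading 1 hr RT dark; cpd ~10 min 37 °C; stim buffer; FDSS fluorescence 2 min @ 1 s; AC50 Hill fit.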

[8] = qHTS assay for small molecule activators of the nuclear factor-kappa B (NF-kB) signaling pathway (AID 651749; active means well fitted activation curve with a large enough effect in the signal ratio; the % refers to the signal ratio; further: % of control where 0% means no effect); settings: NF-kB-bla ME-180 cells, beta-lactamase FRET ratio, 16 h; stronger effect = higher value
Procedure, shortened: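 Screening used 2,000 ME-180 reporter cells per well exposed to pinned compound (23 nL) or DMSO; after 16 hr at 37C, beta-lactamase expression under NF-kB control was assessed through FRET.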

[9] = qHTS assay for small molecule activators of the p53 signaling pathway (AID 651743; active means well fitted activation curve with a large enough effect in the signal ratio, not every such curve was filed as active; the % refers to the signal ratio; further: % of control where 0% means no effect); settings: HCT-116 p53RE-bla, beta-lactamase FRET ratio, 16 h; stronger effect = higher value
Procedure, shortened: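 Cell-based beta-lactamase reporter (p53 response elements, HCT-116 background). After a 5-hour preincubation, cells received compound for 16 hours at 37 C; substrate development ran 2 hours at room temperature.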

Chain of Retinoic acid receptor RXR-alpha (Homo sapiens) (P19793 whole entry, looked up): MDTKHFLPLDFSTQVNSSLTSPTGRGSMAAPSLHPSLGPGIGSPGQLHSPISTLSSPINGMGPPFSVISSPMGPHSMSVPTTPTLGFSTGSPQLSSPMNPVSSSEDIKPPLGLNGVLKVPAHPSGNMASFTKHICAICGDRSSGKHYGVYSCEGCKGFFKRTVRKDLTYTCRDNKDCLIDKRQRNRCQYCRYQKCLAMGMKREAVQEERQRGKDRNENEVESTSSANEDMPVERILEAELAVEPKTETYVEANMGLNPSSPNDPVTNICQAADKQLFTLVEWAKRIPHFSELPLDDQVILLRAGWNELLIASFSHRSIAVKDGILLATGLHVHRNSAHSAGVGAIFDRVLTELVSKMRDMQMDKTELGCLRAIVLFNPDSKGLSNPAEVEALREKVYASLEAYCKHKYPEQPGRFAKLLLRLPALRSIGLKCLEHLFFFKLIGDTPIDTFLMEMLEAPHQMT
Chain of Voltage-gated inwardly rectifying potassium channel KCNH2 (Homo sapiens) (Q12809 whole entry, looked up): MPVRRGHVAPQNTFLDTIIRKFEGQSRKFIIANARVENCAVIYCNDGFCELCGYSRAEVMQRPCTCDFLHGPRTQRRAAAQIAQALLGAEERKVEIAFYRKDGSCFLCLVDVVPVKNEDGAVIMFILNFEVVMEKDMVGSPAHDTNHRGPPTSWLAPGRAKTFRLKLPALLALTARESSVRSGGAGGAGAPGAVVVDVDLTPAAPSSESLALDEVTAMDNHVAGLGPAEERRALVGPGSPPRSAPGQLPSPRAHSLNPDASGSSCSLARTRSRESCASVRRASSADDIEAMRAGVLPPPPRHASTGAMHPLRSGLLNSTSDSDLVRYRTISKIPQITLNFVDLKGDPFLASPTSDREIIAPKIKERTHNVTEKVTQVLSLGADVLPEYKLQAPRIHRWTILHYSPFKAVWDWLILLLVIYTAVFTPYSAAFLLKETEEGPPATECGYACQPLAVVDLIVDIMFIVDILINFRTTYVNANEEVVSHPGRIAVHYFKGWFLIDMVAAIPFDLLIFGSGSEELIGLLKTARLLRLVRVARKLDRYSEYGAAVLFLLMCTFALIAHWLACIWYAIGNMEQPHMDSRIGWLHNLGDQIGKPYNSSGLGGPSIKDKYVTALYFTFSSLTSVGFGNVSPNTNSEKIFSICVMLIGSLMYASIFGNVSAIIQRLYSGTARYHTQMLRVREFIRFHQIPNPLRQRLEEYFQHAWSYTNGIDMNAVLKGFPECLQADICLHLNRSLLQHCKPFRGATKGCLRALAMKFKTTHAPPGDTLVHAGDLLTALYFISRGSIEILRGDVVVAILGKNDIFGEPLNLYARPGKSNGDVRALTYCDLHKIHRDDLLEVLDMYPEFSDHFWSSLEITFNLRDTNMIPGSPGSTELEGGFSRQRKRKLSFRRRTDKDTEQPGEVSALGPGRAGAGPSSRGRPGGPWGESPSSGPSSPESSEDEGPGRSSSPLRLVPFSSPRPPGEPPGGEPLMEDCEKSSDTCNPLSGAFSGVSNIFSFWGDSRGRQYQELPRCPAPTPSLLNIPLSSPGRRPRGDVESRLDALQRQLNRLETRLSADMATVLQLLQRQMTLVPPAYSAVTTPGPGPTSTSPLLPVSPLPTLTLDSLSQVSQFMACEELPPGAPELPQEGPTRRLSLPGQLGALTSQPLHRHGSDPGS
Chain of Thyroid hormone receptor beta (Homo sapiens) (P10828 whole entry, looked up): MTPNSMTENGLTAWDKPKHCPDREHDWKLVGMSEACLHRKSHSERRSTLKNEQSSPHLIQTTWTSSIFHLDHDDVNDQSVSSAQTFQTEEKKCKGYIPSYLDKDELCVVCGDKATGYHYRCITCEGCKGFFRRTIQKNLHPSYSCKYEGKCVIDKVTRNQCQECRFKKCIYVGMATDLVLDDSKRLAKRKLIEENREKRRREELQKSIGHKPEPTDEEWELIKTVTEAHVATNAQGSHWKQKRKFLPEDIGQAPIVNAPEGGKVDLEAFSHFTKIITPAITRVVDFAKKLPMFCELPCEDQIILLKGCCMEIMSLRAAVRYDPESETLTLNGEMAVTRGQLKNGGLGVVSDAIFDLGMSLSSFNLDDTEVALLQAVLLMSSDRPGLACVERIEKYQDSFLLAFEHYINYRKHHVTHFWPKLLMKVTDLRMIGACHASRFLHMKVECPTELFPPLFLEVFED

Structure (SMILES) | max response [1] | outcome [2] | outcome [3] | max response [4] | max response [5] | activity change % (negative = inhibition) [6] | Potency [7] | activation [8] | activation [9]
O=C1OC(=O)c2c(Br)c(Br)c(Br)c(Br)c21 | -2.51% and -8.84% | inactive | inactive | -0.218% and -8.01% | 6.1% (inactive) and -5.43% (inactive) | 7.07% (inactive) and -6.85% (inactive) | inactive | 0.149% (inactive) and 3.05% (inactive) | 
CSc1ccc(C=O)cc1 | -15.5% | inactive | inactive | -1.24% | 1.67% (inactive) | 3.08% (inactive) | inactive | 0.0922% (inactive) | 
CNC(=O)N(c1ccccc1)c1ccccc1 | -17.1% | inactive | inactive | 12.2% | -3.69% (inactive) | 10.1% (inactive) | inactive | 0.192% (inactive) | 
CC(=O)c1nccs1 | 4.76% | inactive | inactive | -5.53% | -9.7% (inactive) | 1.64% (inactive) | inactive |  | -4.02% (inactive)
Nc1ccc(Cl)cc1[N+](=O)[O-] | -5.09% | inactive | inactive | -5.59% | -5.85% (inactive) | 1.54% (inactive) | inactive | -1.3% (inactive) | -3.6% (inactive)
O=C(Cl)c1cccc([N+](=O)[O-])c1 | 14.1% | inactive | inactive | 0.426% | 24.8% (inactive) | 5.89% (inactive) | inactive | -0.912% (inactive) | 
O=c1[nH][nH]c(=O)c2cc([N+](=O)[O-])ccc12 | -1.84% | inactive | inactive | -8.03% | 10.6% (inactive) | 15.8% (inactive) | inactive | 0.392% (inactive) | -3.95% (inactive)
O=[N+]([O-])c1ccc(CCO)cc1 | -1.7% | inactive | inactive | -0.777% | 2.63% (inactive) | 3.64% (inactive) | inactive | -0.318% (inactive) | -2.15% (inactive)
O=[N+]([O-])c1c(Cl)cc(Cl)cc1Cl | -6.72% | inactive | inactive | -2.99% | 8.69% (inactive) | 3.07% (inactive) | inactive | -0.147% (inactive) | 1.35% (inactive)
C=CCCC | -12.1% | inactive | inactive | 2.87% | 8.21% (inactive) | 20.1% (inactive) | inactive | -0.388% (inactive) | -0.508% (inactive)
C=CC(=O)NC(C)C | -3.51% | inactive | inactive | 5.01% | 0.568% (inactive) | -0.537% (inactive) | inactive | 0.588% (inactive) | -0.785% (inactive)
CC(C)C=O | 3.23% | inactive | inactive | -14.5% | 8.49% (inactive) | -10% (inactive) | inactive | -1.3% (inactive) | 
O=[N+]([O-])c1ccc(Cl)cc1Cl | -6.43% | inactive | inactive | -4.28% | 10.3% (inactive) | 17.6% (inactive) | inactive | 0.0961% (inactive) | 
Cc1ccco1 | -10.8% | inactive | inactive | -5.98% | 5.14% (inactive) | 12.3% (inactive) | inactive | -0.364% (inactive) | 2.07% (inactive)
Cc1cc(C)cc(N)c1 | -7.06% | inactive | inactive | 1.47% | 9.88% (inactive) | -11.7% (inactive) | inactive | 0.882% (inactive) | -1.89% (inactive)
Cc1ccc(Cl)cc1N | 3.01% | inactive | inactive | -7.87% | 0.248% (inactive) | -4.43% (inactive) | inactive | 0.369% (inactive) | 0.545% (inactive)
C=CCCCCCCC=C | -11.6% | inactive | inactive | -1.72% | -6.51% (inactive) | -6.39% (inactive) | inactive | -0.256% (inactive) | 0.568% (inactive)
CC(C)N(C)C | -10.9% | inactive | inactive | -0.298% | 11.2% (inactive) | -6.45% (inactive) | inactive | -1.35% (inactive) | -1.2% (inactive)
CC(=O)Nc1cccc(N)c1 | -8.93% | inactive | inactive | -0.371% | 6.6% (inactive) | -3.78% (inactive) | inactive | 0.511% (inactive) | 1.81% (inactive)
O=Cc1cccc(Br)c1 | 0.636% | inactive | inactive | 0.346% | 4.36% (inactive) | -16.4% (inactive) | inactive |  | -0.251% (inactive)
CCCCC=O | -7.77% | inactive | inactive | -1.56% | -1.19% (inactive) | -3.59% (inactive) | inactive | 0.166% (inactive) | 
c1ccc(Oc2ccccc2)cc1 | -5.86% and -5.26% | inactive | inactive | -2.47% and -11.6% | -1.69% (inactive) and -4.15% (inactive) | 13.9% (inactive) and 3.24% (inactive) | inactive | -0.173% (inactive) and -1.25% (inactive) | -0.263% (inactive) and 10.2% (inactive)
O=C(O)c1ccccc1[N+](=O)[O-] | -10.1% | inactive | inactive | -4.69% | 2.43% (inactive) | 6.51% (inactive) | inactive | 0.408% (inactive) | 2% (inactive)
